{"source": "PubChem BioAssay", "note": "Unmarked numbers belong to inactive results. Active and inactive are the calls of the source. Rule as the data show it: active = fold change permeability below about 0.7 or above about 1.3; inactive = in between.", "data": [{"assay": "compounds altering in vitro BBB leakiness – cell-based, FITC-avidin fluorescence, HTS, primary screen (AID 1963498); also: test concentration not given here", "conditions": "brain endothelial barrier, actives lie on both sides", "values": [{"compound": "Fc1cccc(/C=N\\N=C/c2cccc(F)c2)c1", "fold change permeability": 0.8}, {"compound": "O=C1CCCC(=O)C1C(=O)c1ccc(C(F)(F)F)cc1[N+](=O)[O-]", "fold change permeability": 0.9}, {"compound": "CCCCCCC(=O)OC1CC(C)(C)NC(C)(C)C1", "fold change permeability": 0.9}, {"compound": "CC(C)c1nc(N(C)S(C)(=O)=O)nc(-c2ccc(F)cc2)c1/C=C/[C@@H](O)C[C@@H](O)CC(=O)O", "fold change permeability": 0.9}, {"compound": "CC(C)(N)C(=O)N[C@H](COCc1ccccc1)C(=O)N1CCC2(CC1)CN(S(C)(=O)=O)c1ccccc12", "fold change permeability": "1.8 (active)"}, {"compound": "CC(C)c1cccc(C(C)C)c1N1C(=O)c2ccc(O)cc2C1=O", "fold change permeability": "1.6 (active)"}, {"compound": "CC(=O)Oc1cc(C(F)(F)F)ccc1C(=O)O", "fold change permeability": 0.8}, {"compound": "CC(C)(O)[C@@H]1CC[C@](C)([C@H]2[C@@H](O)C[C@@]3(C)[C@@H]4C[C@H](O)[C@H]5C(C)(C)[C@@H](O)CC[C@@]56C[C@@]46CC[C@]23C)O1", "fold change permeability": 1}, {"compound": "CC(CN(C)C)CN1c2ccccc2CCc2ccccc21", "note": "(stereo not given)", "fold change permeability": "1.4 (active)"}, {"compound": "Oc1ccc2c(c1)CC[C@H](c1ccccc1)[C@@H]2c1ccc(OCCN2CCCC2)cc1", "fold change permeability": "1.3 (active)"}, {"compound": "COc1cc(C[C@H](C)[C@H](C)Cc2ccc3c(c2)OCO3)ccc1O", "fold change permeability": "1.7 (active)"}, {"compound": "O=c1[nH]c(=O)c2nc3ccccc3nc2[nH]1", "fold change permeability": "1.3 (active)"}, {"compound": "NC1=NCC2c3ccccc3Cc3ccccc3N12", "note": "(stereo not given)", "fold change permeability": 0.8}, {"compound": "C=C1C[C@@]23CC[C@H]4[C@@](C)(CCC[C@@]4(C)C(=O)O[C@@H]4O[C@H](CO)[C@@H](O)[C@H](O)[C@H]4O)[C@@H]2CC[C@]1(O[C@@H]1O[C@H](CO)[C@@H](O)[C@H](O)[C@H]1O[C@@H]1O[C@H](CO)[C@@H](O)[C@H](O)[C@H]1O)C3", "fold change permeability": "1.7 (active)"}, {"compound": "CC(C)Cc1ccc([C@H](C)C(=O)O)cc1", "fold change permeability": "2.3 (active)"}, {"compound": "CN(C)[C@@H]1C(=O)C(C(N)=O)=C(O)[C@@]2(O)C(=O)C3=C(O)c4c(O)ccc(Cl)c4[C@@H](O)[C@H]3C[C@@H]12", "fold change permeability": 1}, {"compound": "Cc1cccc(-c2[nH]c(C(C)(C)C)nc2-c2ccc3nccnc3c2)n1", "fold change permeability": "1.4 (active)"}, {"compound": "Cc1nc2sccn2c(=O)c1CCN1CCC(=C(c2ccc(F)cc2)c2ccc(F)cc2)CC1", "fold change permeability": "1.9 (active)"}, {"compound": "COc1ccc2c(c1OC)C(=O)O[C@@H]2[C@H]1c2c(cc3c(c2OC)OCO3)CCN1C", "fold change permeability": 1}, {"compound": "O=c1cc2c(=O)oc3cc(O)c(O)oc3c2c(O)c1O", "fold change permeability": "1.9 (active)"}, {"compound": "O=C(Nc1cccc(C(=O)Nc2ccc(S(=O)(=O)O)c3cc(S(=O)(=O)O)cc(S(=O)(=O)O)c23)c1)Nc1cccc(C(=O)Nc2ccc(S(=O)(=O)O)c3cc(S(=O)(=O)O)cc(S(=O)(=O)O)c23)c1", "fold change permeability": 0.9}, {"compound": "CCCCCCCCCCCCCCCCCCOP(=O)([O-])OC1CC[N+](C)(C)CC1", "fold change permeability": 0.9}, {"compound": "CCCCCC(O)CCCC(=O)O", "note": "(stereo not given)", "fold change permeability": 1}, {"compound": "CCC(NC(C)C)C(O)c1ccc(O)c(O)c1", "note": "(stereo not given)", "fold change permeability": "1.9 (active)"}, {"compound": "O=C(c1ccc(Br)cc1)N1CC2C3CCC(O3)C2C1", "note": "(stereo not given)", "fold change permeability": 1.2}, {"compound": "N[C@@H](Cc1ccc(O)c(I)c1)C(=O)O", "fold change permeability": "1.9 (active)"}, {"compound": "CCCC1O[C@@H]2C[C@H]3[C@@H]4CCC5=CC(=O)C=C[C@]5(C)[C@H]4[C@@H](O)C[C@]3(C)[C@]2(C(=O)CO)O1", "note": "(stereo not given in full)", "fold change permeability": 1.1}, {"compound": "COc1cc(NS(C)(=O)=O)ccc1Nc1c2ccccc2nc2ccccc12", "fold change permeability": 1.2}, {"compound": "CC[C@H](NC(=O)c1c(O)c(-c2ccccc2)nc2ccccc12)c1ccccc1", "fold change permeability": 1.1}, {"compound": "C[C@H]1c2cccc(O)c2C(O)=C2C(=O)[C@]3(O)C(O)=C(C(N)=O)C(=O)[C@@H](N(C)C)[C@@H]3[C@@H](O)[C@@H]21", "fold change permeability": 0.9}, {"compound": "NC(=O)CC[C@H](N)C(=O)O", "fold change permeability": 0.8}, {"compound": "CC(C)(C)c1ccc(C(=O)CCCN2CCC(OC(c3ccccc3)c3ccccc3)CC2)cc1", "fold change permeability": "1.6 (active)"}, {"compound": "Cc1c(C(C)C)c(=O)n(-c2ccc(S(=O)(=O)NCCOc3ccccc3)cc2)n1C", "fold change permeability": "1.3 (active)"}, {"compound": "CO[C@@]1(NC(=O)CSCC#N)C(=O)N2C(C(=O)O)=C(CSc3nnnn3C)CS[C@@H]21", "fold change permeability": 0.9}, {"compound": "O=P(O)(O)C(O)(Cn1ccnc1)P(=O)(O)O", "fold change permeability": 0.8}, {"compound": "CC(C)NCC(O)c1ccc(NS(C)(=O)=O)cc1", "note": "(stereo not given)", "fold change permeability": "0.7 (active)"}, {"compound": "CN(C)c1cc2c(Nc3ccc4c(cnn4Cc4ccccc4)c3)ncnc2cn1", "fold change permeability": "3.5 (active)"}, {"compound": "C[C@](N)(Cc1ccc(O)c(O)c1)C(=O)O", "fold change permeability": 0.8}, {"compound": "CC(=O)O[C@H]1CC[C@@]2(C)C(=CC[C@@H]3[C@@H]2CC[C@]2(C)C(c4cccnc4)=CC[C@@H]32)C1", "fold change permeability": "1.8 (active)"}, {"compound": "CCN(CC)CCNC(=O)c1ccc(N)cc1", "fold change permeability": 0.8}]}]}
